The values below come from PubChem BioAssay (NCI).

The panel holds about 83,000 compounds, 20% with a hit somewhere; the sample as a whole holds those more often.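 A percent growth of 40 corresponds to 60% growth inhibition; 0 means no net growth; -100 means all cells died. Active threshold: below 10.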 A number with no mark means an inactive call. Activity calls are given as the source filed them.

In the assay the test system is UACC-257 melanoma. Put plainly: NCI-60 one-dose screen, 48 h (100 = growth as untreated, 0 = no growth, -100 = all killed). The note with it: 10 µM unless noted.
In the case of `C(=C1c2ccccc2-c2ccccc21)c1ccncc1`, the growth is 74.5%.
In the case of `O=Nc1c2cccnc2n2nnc3ccc(Cl)cc3c12` it was 28.6%.
In the case of `COc1ccc(/C=C2/SC(=Nc3c(C)nn(-c4ccccc4)c3N)NC2=O)cc1` it was 59%.
To `Cc1cc(-c2ccccc2)cc(C)n1` belongs 108%; to `CCSCC1CC(O)(c2ccccc2)C(c2ccccc2)C(c2ccc(Cl)cc2)O1` (stereo not given), -11.5% (active).
In the case of `Cc1[nH]cnc1/C=C1\SC(N2CCCCC2)=NC1=O`, the growth was 105%.
In the case of `C[N+]1(C)C2CC[C@@H]1CC(OC(=O)C(O)c1ccccc1)C2` (stereo not given in full) it was 110%.
To `CN(C)CCCN=c1cc2c(=O)n(CCCN(C)C)c(=O)c3c(NCCCN(C)C)cc4c(O)n(CCCN(C)C)c(=O)c1c4c3-2` belongs -27.3% (active).
To `CCOC(=O)Nc1ccc2c3c(cccc13)-c1ccccc1-2` belongs 59.4%.
With `O=C1/C(=C\c2coc3ccccc3c2=O)c2ccccc2N1c1c(Cl)cccc1Cl`, the growth was 61.2%.
As for `O=C(Oc1cccc2ccccc12)c1ccccc1C(=O)c1ccccc1`, the growth was 90.4%.
To `O=C1N=C(N2CCOCC2)S/C1=C\c1cn(-c2ccccc2)nc1-c1ccccc1` belongs 81.9%; to `O=C(O)CNC(=O)C1(N2C(=O)c3ccccc3C2=O)CCCC1`, 109%; to `c1ccc(CN=C(NCc2ccccc2)NCc2ccccc2)cc1`, -13.2% (active).
In the case of `CN1CCN(CCCCCN=c2cc3c(=O)n(CCCCCN4CCN(C)CC4)c(=O)c4c(NCCCCCN5CCN(C)CC5)cc5c(O)n(CCCCCN6CCN(C)CC6)c(=O)c2c5c4-3)CC1` it was -11.4% (active).
